According to PubChem BioAssay AID1159580 (chemical genetic matrix, 2015):
“And” between values parts separate entries of the source, which are not always exact repeats. Equal entries are not always repeated. About 2,000 (36%) of roughly 5,500 compounds were called active. Another 18% or so got no clear call; they are omitted. No stated cut-off is given here; in the data, active means normalized growth mostly below about 0.91 (no sharp cut-off); inconclusive means no clear call, values can overlap the other calls; inactive means mostly above about 0.92. The list shows a part of the results.

Experiment: chemical genetic growth profiling, strain panel (AID 1159580);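 further: tested at 20 µM; growth read once vehicle control cultures reached saturation at 30 °C; 1 = growth at the plate median or of vehicle wells; lower values mean less growth of the strain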
Settings: S. cerevisiae deletion strains, growth OD

Measured: normalized growth

CCOC(=O)c1c(C)cc(OC)cc1O
inactive: locus YAL013W, strain DEP1, active compounds read low 1 | locus YAL021C, strain ccr4, active compounds read low 1.02 | locus YAL026C, strain drs2, active compounds read low 0.977 | locus YAL030W, strain snc1, active compounds read low 0.962 | locus YBL061C, strain skt5, active compounds read low 0.981 | locus YBR009C, strain hhf1, active compounds read low 0.962 | locus YBR021W, strain FUR4, active compounds read low 0.971 | locus YBR023C, strain chs3, active compounds read low 0.97 | locus YBR171W, strain sec66, active compounds read low 0.934 | locus YBR229C, strain ROT2, active compounds read low 1 | locus YBR231C, strain swc5, active compounds read low 0.987 | locus YBR279W, strain paf1, active compounds read low 0.993 | locus YCL011C, strain gbp2, active compounds read low 0.975 | locus YCL016C, strain dcc1, active compounds read low 0.971 | locus YCL029C, strain bik1, active compounds read low 0.949 | locus YCL061C, strain MRC1, active compounds read low 0.972 | locus YCL069W, strain vba3, active compounds read low 0.969 | locus YCR088W, strain abp1, active compounds read low 0.953 | locus YDL005C, strain med2, active compounds read low 1.01 | locus YDL035C, strain GPR1, active compounds read low 0.983 | locus YDL040C, strain nat1, active compounds read low 0.959 | locus YDL074C, strain BRE1, active compounds read low 0.955 | locus YDL101C, strain DUN1, active compounds read low 1.01 | locus YDL134C, strain PPH21, active compounds read low 0.996 | locus YDL185W, strain tfp1, active compounds read low 0.984 | locus YDL192W, strain arf1, active compounds read low 0.942 | locus YDR001C, strain nth1, active compounds read low 0.96 | locus YDR069C, strain doa4, active compounds read low 0.999 | locus YDR150W, strain NUM1, active compounds read low 1.01 | locus YDR159W, strain sac3, active compounds read low 0.926 | locus YDR162C, strain NBP2, active compounds read low 1.01 | locus YDR195W, strain ref2 1.1 | locus YDR297W, strain sur2, active compounds read low 0.975 | locus YDR334W, strain swr1, active compounds read low 0.979 | locus YDR335W, strain msn5, active compounds read low 0.991 | locus YDR388W, active compounds read low 0.958 | locus YEL003W, strain gim4, active compounds read low 0.964 | locus YEL037C, strain rad23, active compounds read low 0.978 | locus YEL061C, strain CIN8 (second series), active compounds read low 0.962 | locus YEL061C, strain CIN8, active compounds read low 0.989 | locus YER015W, strain faa2, active compounds read low 0.991 | locus YER016W, strain bim1, active compounds read low 0.975 | locus YER111C, strain swi4, active compounds read low 0.985 | locus YER155C, strain BEM2, active compounds read low 0.985 | locus YER167W, strain BCK2, active compounds read low 0.935 | locus YFR010W, strain ubp6, active compounds read low 0.99 | locus YGL078C, strain dbp3, active compounds read low 0.963 | locus YGL086W, strain mad1, active compounds read low 0.943 | locus YGL167C, strain pmr1, active compounds read low 0.973 | locus YGL173C, strain kem1, active compounds read low 0.985 | locus YGL227W, strain vid30, active compounds read low 0.963 | locus YGL240W, strain doc1, active compounds read low 0.903 | locus YGL248W, strain PDE1, active compounds read low 1 | locus YGL253W, strain hxk2, active compounds read low 0.994 | locus YGR078C, strain PAC10, active compounds read low 0.965 | locus YGR135W, strain pre9, active compounds read low 0.912 | locus YGR229C, strain SMI1, active compounds read low 0.972 | locus YGR252W, strain gcn5, active compounds read low 0.918 | locus YHR013C, strain ard1, active compounds read low 0.969 | locus YHR027C, strain rpn1, active compounds read low 0.988 | locus YHR030C, strain SLT2, active compounds read low 0.983 and 0.948 | locus YHR079C, strain IRE1, active compounds read low 0.956 | locus YHR094C, strain hxt1, active compounds read low 0.946 | locus YHR129C, strain ARP1, active compounds read low 0.983 | locus YHR142W, strain chs7, active compounds read low 0.918 | locus YHR200W, strain rpn10, active compounds read low 0.926 | locus YIL066C, strain RNR3, active compounds read low 1 | locus YIL073C, strain SPO22, active compounds read low 0.891 | locus YIR030C, strain dcg1, active compounds read low 0.94 | locus YJL092W, strain hpr5, active compounds read low 0.96 | locus YJL095W, strain BCK1 (second series), active compounds read low 0.976 | locus YJL095W, strain BCK1, active compounds read low 0.951 and 0.943 | locus YJL115W, strain asf1, active compounds read low 0.981 | locus YJL129C, strain trk1, active compounds read low 0.933 | locus YJL134W, strain LCB3, active compounds read low 0.988 | locus YJL154C, strain vps35, active compounds read low 0.97 | locus YJL166W, strain qcr8, active compounds read low 0.97 | locus YJL168C, strain set2, active compounds read low 0.959 | locus YJL187C, strain SWE1 (second series), active compounds read low 1 | locus YJL187C, strain SWE1, active compounds read low 0.979 | locus YJR043C, strain POL32, active compounds read low 0.921 | locus YJR066W, strain TOR1, active compounds read low 0.9
active: locus YDR101C, strain arx1, active compounds read low 0.917 | locus YDR137W, strain rgp1, active compounds read low 0.784 | locus YDR318W, strain mcm21, active compounds read low 0.902 | locus YDR392W, strain spt3, active compounds read low 0.724 | locus YDR502C, strain sam2, active compounds read low 0.921 | locus YER110C, active compounds read low 0.899 | locus YER155C, strain BEM2 (second series), active compounds read low 0.609 | locus YHR079C, strain IRE1 (second series), active compounds read low 0.912 | locus YIL125W, strain kgd1, active compounds read low 0.929 | locus YJL164C, strain tpk1, active compounds read low 0.911
